Compound activity: PubChem, National Center for Advancing Translational Sciences (NCATS)
Lamin A splicing: qHTS Assay for Modulators of Lamin A Splicing; Potency, µM (highest dose often 46.1 µM), for the others: at the top dose ratio change, negative = inhibition, actives largely listed as inhibitors; HeLa LMNA splicing GFP/RFP minigene ratio, 48 h; AID 1487, 2009; 200,000 tested, 0.01% active; active means well fitted inhibition curve with a large enough effect in the signal ratio, with a control signal flat, not every such curve was filed as active; inconclusive means small, poorly fitted or top-dose-only effect, or effect the other way, or a change in a side signal; the % refers to the signal ratio
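S3 HeLa cells stably expressing lamin A-EGFP splicing minigene plus DsRed2, 600 cells/well, 48 h compound exposure at 37C. Laser-scanning cytometry; analysed as GFP (500-530 nm)/RFP (575-640 nm) total intensity ratio; 0.5% DMSO vehicle.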
aGlu spleen mod: qHTS Assay for Inhibitors and Activators of Human alpha-Glucosidase From Spleen Homogenate. human spleen homogenate, 4-MU-alpha-glucoside fluorescence. Potency, µM (series often up to 79.9 µM), for the others: top-dose activity change, negative = inhibition, actives largely listed as inhibitors. 240,000 tested, 0.006% active. AID 2112, 2009;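 further: 0% = enzyme with vehicle and -100% = no enzyme basal signal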
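Compounds were titrated against alpha-glucosidase in spleen homogenate at pH 5.0, with 1 mM 4-methylumbelliferyl substrate for 40 min at 37 C. Reactions were quenched with pH 10 NaOH/glycine and fluorescence measured.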
GAA glycogen mod: qHTS Assay for Inhibitors and Activators of Human alpha-Glucosidase Cleavage of Glycogen | Potency, µM (doses to about 76.4 µM), without a hit: top-dose activity change, negative = inhibition, actives largely listed as inhibitors | Lysosomal alpha-glucosidase (Homo sapiens), P10253 | recombinant GAA, glycogen substrate, Amplex Red glucose oxidase fluorescence | AID 2100, 2009 | 300,000 tested, 0.38% active;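 further: 0% = full enzyme reaction and -100% = no-enzyme basal signal; the screen sought inhibitors and activators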
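qHTS, 1536-well; enzyme 4 nM final; cpd up to 77 uM; substrate bovine liver glycogen 30 ug; 50 mM citrate/phosphate pH 5.0, 0.01% Tween-20; 37 C, 40 min; Amplex Red detection 45 min RT; Hill fit → AC50.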
N370S GC: qHTS Assay for Inhibitors and Activators of N370S glucocerebrosidase as a Potential Chaperone Treatment of Gaucher Disease | Lysosomal acid glucosylceramidase (Homo sapiens), P04062 | N370S GC spleen homogenate, 4MU-glucoside fluorescence | Potency, µM (doses to about 59.4 µM), inactives show at the top dose activity change, negative = inhibition, actives largely listed as inhibitors | 330,000 tested, 0.092% active | AID 2101, 2009;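 further: 0% = full enzyme activity and -100% = no enzyme basal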
GAA inhib: qHTS Assay for Inhibitors of Human alpha-Glucosidase as a Potential Chaperone Treatment of Pompe Disease; Lysosomal alpha-glucosidase (Homo sapiens), P10253; purified human GAA, 4-MU-alpha-glucoside fluorescence; Potency, µM (titrated, usually from 76.9 µM), for the others: at the highest dose activity change, negative = inhibition, usual class: inhibitors; 200,000 tested, 0.005% active;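 further: plate controls were uninhibited enzyme wells for no effect and no-enzyme background for full effect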
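Human alpha-glucosidase, 4 nM, pre-mixed with test compounds before 400 uM 4-methylumbelliferyl substrate; 20 min room temperature at pH 5.0. Fluorescence read after pH 10 stop; AC50 values from Hill-equation fits.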
The depositor's hits bear a star; ? = inconclusive; . = no result shown; [ ] = another dose, or the depositor's remark. Sampled rows, rich in hits. Any-hit rate of the full collection: about 0.42%. Unless noted, the call rests on the fitted dose curve; in most records, active means well fitted curve in the direction sought with a large enough effect; inconclusive means small, poorly fitted or top-dose-only effect, or another doubt; inactive means no such curve, though single readings can be large; an effect the other way counts as inactive or inconclusive. Unless noted, on the % scale 0 is the no-effect control and ±100 the full control effect; potency means the concentration at half of the fitted maximal effect.

SMILES	Lamin A splicing	aGlu spleen mod	GAA glycogen mod	N370S GC	GAA inhib
O=C1NC(=O)c2c1c(-c1ccccc1)cc1[nH]c3ccc(O)cc3c21	.	-27%	.	-5%	.
COc1cc(-c2nc3ccccn3c2NCC2CCCO2)ccc1O (centres undefined)	-15%	1%	28µM*	-11%	3%
CC(C)CC1Nc2ccc(C(=O)NCCCN3CCCCC3C)cc2NC1=O (centres undefined)	.	.	13µM*	-6%	.
COc1ccc(NCc2nnc(SCC(=O)c3ccc(OC)cc3)n2C)cc1	1%	-1%	12µM*	-23%	7%
Cc1cc(O)c(/C=N/Nc2ccccc2Cl)c(=O)o1	13%	-4%	25µM*	-2%	-1%
COc1ccc(CNC(=O)CN(c2ccc(OC)cc2)S(=O)(=O)c2c(C)[nH]c(=O)[nH]c2=O)cc1	.	.	-9%[76.3 µM]	?	.
COc1cc(/C=N\NC(=O)c2c(C)nc3cc(C)ccn23)ccc1O	.	?	11µM*	?	-4%
CSCC[C@H](NC(=O)CN)C(=O)N[C@@H](CC(=O)O)C(=O)N[C@@H](CO)C(=O)N[C@@H](CC(C)C)C(=O)N[C@@H](C)C(=O)N[C@@H](Cc1ccccc1)C(=O)N[C@@H](CO)C(=O)NCC(=O)NCC(=O)N[C@@H](CC(C)C)C(N)=O	.	6%	.	-2%	.
C#CCOCCOCCOCCNc1nc(N2CCN(C(=O)Cn3cc(CCCN=C(N)N)nn3)CC2)nc(N2CCN(C(=O)[C@H]([C@@H](C)CC)n3cc(CCCCN)nn3)CC2)n1	.	.	.	-1%	.
C[C@H]([C@H](C)N1CC(=O)NC(=O)C1)N1CC(=O)NC(=O)C1	.	5%	.	-5%	.
Cc1ccc(/C=N/c2sc3c(c2C#N)CCC3)o1	6%	8%	22µM*	-10%	7%
CCOC(=O)CNc1c(-c2ccc(Cl)cc2)nc2cnccn12	-5%	1%	40µM*	2%	?
CCOC(=O)c1c(C)[nH]c(NC(=O)Nc2c(C)n(C)n(-c3ccccc3)c2=O)c1C	-6%	-20%	32µM*	3%	-4%
Cc1c(Cc2ccccc2)c(=O)oc2c(O)c(O)ccc12	.	3%	5µM*	-10%	-9%
O=c1[nH]c(CN2CCN(c3ccccc3O)CC2)nc2ccccc12	-1%	2%	7.9µM*	-8%	?
COc1ccc(Nc2nc(-c3ccccc3)nc3ccccc23)cc1	.	.	-13%	?	.
COc1c(C2=CC(=O)N(C)C2=O)c2c(n1C)C(=O)c1ccccc1C2=O	.	10%	.	2%	.
O=C1C2C3C=CC(CC3)C2C(=O)N1/N=C/c1ccc(O)c(O)c1 (centres undefined)	?	-4%	7.1µM*	0%	-1%
COC(=O)Cc1ccc(O)c(N)c1	-7%[46 µM]	6%	5.6µM*	7%	4%
COc1ccc(OC)c(Cc2nnc(CCC(=O)NC(C3CC3)C3CC3)o2)c1	?	-2%	11%	-2%	1%
C1COC1	.	0%	.	5%	.
Cc1ccc(CNc2nc(C)nc3sc4c(c23)CCC4)cc1	11%	0%	1%	13%	-4%
Oc1ccc(/C=N/Nc2ccc(C(F)(F)F)cn2)c(O)c1	.	.	1%	-7%	.
N#Cc1c(/N=C/c2ccc(Br)s2)sc2c1CCC2	0%	-17%	-15%	2%	4%
COc1cccc([C@@H]2Oc3ccc(OC)cc3C(=O)[C@H]2OC(=O)Nc2ccc(C)c(Br)c2)c1	.	-12%	.	5%	.
SMILES	Lamin A splicing	aGlu spleen mod	GAA glycogen mod	N370S GC	GAA inhib
Cc1c(NC(C)c2ccccc2O)c(=O)n(-c2ccccc2)n1C (centres undefined)	-4%	-3%	28µM*	-11%	-2%
Cc1ccc(C(=O)NNc2cc(N3CCCC3)nc(N3CCCC3)n2)cc1	-10%	0%	28µM*	-1%	6%
COc1ccc(S(=O)(=O)Nc2c(C(=O)O)[nH]c3ccc(OC)cc23)cc1	.	.	?	-7%	.
CC(=O)Nc1ccc(S(=O)(=O)N2CCc3nc(COc4ccccc4)c4c(c3C2)CO[C@@H](C)C4)cc1	11%[9.22 µM]	2%[17.4 µM]	.	-13%[12.8 µM]	.
O=C(Nc1ccccc1Cl)c1ccccc1Cl	5%	2%	12%	-3%	-5%
Nc1cnc(Nc2ccc(Br)cc2)nc1N	.	-3%	7µM*	?	-2%
O=[N+]([O-])c1cc(Cl)ccc1N1CCN(c2ccccc2O)CC1	-21%[46 µM]	-6%	8.8µM*	-10%	-1%
NC(=NCCCCCCN=C(N)/N=C(\N)Nc1ccc(Cl)cc1)/N=C(\N)Nc1ccc(Cl)cc1	?	3%	4%[76.3 µM]	6.3µM*	.
CC1(C)CC(O)C(C)(C)N1O (centres undefined)	-2%[0.0737 µM]	-10%	16µM*	7%	-8%
S=C(NCc1ccncc1)Nc1ccc(Br)cc1	.	.	-6%[76.3 µM]	18µM*	.
COc1cc(CN2CCN(C(=O)CC(C)C)CC2)cc(OC)c1O	-2%	3%	40µM*	-20%	-5%
COc1cc(/C=N/Nc2ccc(Cl)c(C(=O)O)c2)ccc1OC(=O)c1ccccc1F	.	.	5.6µM*	-3%	.
Cc1ccn2c(C(=O)N/N=C/c3ccc(Cl)cc3)c(C)nc2c1	.	.	-6%	-5%	.
CC[C@@H](C)[C@H](NS(=O)(=O)c1cccc2ccccc12)C(=O)N[C@H](C=O)Cc1c[nH]c2ccccc12	.	6%	.	-7%	.
Cc1ccc(N/C=C/C(=O)c2ccco2)c(O)c1	.	6%	8.9µM*	-2%	.
Oc1ccc(/C=N/Nc2ccnc3cc(Cl)ccc23)cc1O	.	0%	45µM*	-11%	.
CC(=O)Nc1sc2c(c1C(c1cccc(Cl)c1)N1CCN(CCO)CC1)CCCC2 (centres undefined)	.	-1%	6%	18µM*	-13%
NC(CC(=O)Nc1ccc(Oc2cc(F)c(F)cc2Br)cc1)C(=O)O (centres undefined)	.	-4%	.	-9%	.
C#CCOCCOCCOCCNc1nc(N2CCN(C(=O)CCCCCCCCCCNC(=O)Cn3cc(C[C@@H](C)O)nn3)CC2)nc(N2CCN(C(=O)CCCCCCCCCCNC(=O)[C@H](CCCN=C(N)N)n3cc(C[C@@H](C)CC)nn3)CC2)n1	.	.	.	2.8µM*	.
COc1cccc([C@@H]2Oc3ccc(OC)cc3C(=O)[C@H]2OC(=O)NC2CCCC2)c1	.	3%	.	4%	.
NCCC(=O)N[C@@H](Cc1cnc[nH]1)C(=O)O	.	3%	.	-7%	.
COc1cccc(CNC(=O)Nc2cccs2)c1	?	-17%	?	-13%	-4%
